{
  "source": "PubChem BioAssay",
  "note": "The source made the active and inactive calls.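 Rule for the calls, unless noted: active = calcium signal rise above buffer-control mean plus 5 SD in both duplicates, and also a hit in the primary screen; inactive = the rest.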",
  "data": [
    {"molecular_target": "Short transient receptor potential channel 6 (Mus musculus) (UniProt Q61143)", "sequence (Q61143 whole entry, looked up)": "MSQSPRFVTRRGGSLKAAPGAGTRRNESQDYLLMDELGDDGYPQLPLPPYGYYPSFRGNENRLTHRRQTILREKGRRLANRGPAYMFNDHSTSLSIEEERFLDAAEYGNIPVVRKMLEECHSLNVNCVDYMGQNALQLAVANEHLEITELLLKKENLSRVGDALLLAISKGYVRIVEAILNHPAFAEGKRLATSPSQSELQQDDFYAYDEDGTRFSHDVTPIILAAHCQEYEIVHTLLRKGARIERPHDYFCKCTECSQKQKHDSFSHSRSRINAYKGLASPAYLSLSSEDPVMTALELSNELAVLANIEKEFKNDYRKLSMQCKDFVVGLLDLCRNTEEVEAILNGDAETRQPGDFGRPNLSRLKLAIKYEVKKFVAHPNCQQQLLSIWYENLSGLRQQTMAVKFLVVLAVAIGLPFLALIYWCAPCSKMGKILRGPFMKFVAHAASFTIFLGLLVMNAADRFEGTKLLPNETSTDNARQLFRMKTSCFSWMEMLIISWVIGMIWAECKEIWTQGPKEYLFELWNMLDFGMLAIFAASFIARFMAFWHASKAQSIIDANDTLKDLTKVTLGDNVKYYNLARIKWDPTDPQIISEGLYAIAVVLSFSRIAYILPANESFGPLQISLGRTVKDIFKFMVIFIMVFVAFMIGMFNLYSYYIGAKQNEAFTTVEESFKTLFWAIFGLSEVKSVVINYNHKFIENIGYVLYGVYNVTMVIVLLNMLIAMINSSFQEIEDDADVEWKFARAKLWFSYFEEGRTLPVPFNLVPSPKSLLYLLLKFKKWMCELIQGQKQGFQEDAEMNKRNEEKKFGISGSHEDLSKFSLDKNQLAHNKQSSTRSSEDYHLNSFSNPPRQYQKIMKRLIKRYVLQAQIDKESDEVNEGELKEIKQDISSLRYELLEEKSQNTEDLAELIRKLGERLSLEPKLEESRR", "assay": "TRPC6 potentiation by TRPC4 potentiator hits, confirmation, selectivity assay for TRPC4 potentiator project, HEK293 cells, membrane potential dye, duplicate (AID 434952;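 active = compound raising the membrane signal above positive-control mean plus 3 SD in both repeats, and a primary screen hit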)", "conditions": "HEK293 TRPC6, membrane potential dye fluorescence, at 10 µM, maximal acetylcholine added after compound; stronger effect = higher value", "values": [
      {"compound": "NC1=NC2(CCN(Cc3ccccc3)CC2)n2c(nc3ccccc32)N1", "outcome": "inactive"},
      {"compound": "COc1ccc(CN2CCC(N(CCc3ccccc3)Cc3ccccc3)CC2)c(OC)c1", "outcome": "inactive"},
      {"compound": "CCc1ccc(C(=O)c2cnc3ccc(OC)cc3c2N2CCN(CC)CC2)cc1", "outcome": "inactive"},
      {"compound": "S=C(NCCc1cnc[nH]1)NC1CCCC1", "outcome": "inactive"},
      {"compound": "O=C(NCc1ccccc1)C1=C[C@H](c2ccccc2)C[C@H](OCc2ccc(CO)cc2)O1", "outcome": "inactive"},
      {"compound": "Cc1ccc(OCC(=O)N(C)CCc2ccccn2)cc1", "outcome": "inactive"},
      {"compound": "CC(C)(C)C(=O)/C=c1\\s/c(=C\\c2ccc(-c3ccc([N+](=O)[O-])cc3)o2)c(=O)n1CC(=O)NC(N)=O", "potentiation, percent of control": "436% (active)"},
      {"compound": "NC(=O)C1CCCN(CCc2ccccc2)C1", "note": "(stereo not drawn)", "outcome": "inactive"},
      {"compound": "Cc1cc2nc3s/c(=C/c4ccc(-c5ccccc5C(=O)O)o4)c(=O)n3c2cc1C", "outcome": "inactive"},
      {"compound": "COc1ccc(CNCc2cn(-c3cccc(F)c3)nc2-c2ccc(C)o2)cc1", "outcome": "inactive"},
      {"compound": "CN(C)C(CNc1ccc(C(F)(F)F)cn1)c1ccccc1", "note": "(stereo not drawn)", "outcome": "inactive"},
      {"compound": "CN(C)C(CNC(=O)c1cccc(S(=O)(=O)N(C)C)c1)c1ccccc1", "note": "(stereo not drawn)", "outcome": "inactive"},
      {"compound": "CCCc1c(O)nc(SCCN(CC)CC)[nH]c1=O", "outcome": "inactive"},
      {"compound": "CCC(=O)N1CCc2cc(Br)cc(S(=O)(=O)NCCCN(CC)Cc3ccccc3)c21", "outcome": "inactive"},
      {"compound": "Cc1ccc(Cn2c(SCCN3CCCCC3)nc3c2c(=O)n(C)c(=O)n3C)cc1", "outcome": "inactive"},
      {"compound": "O=C(O)C1C2C=CC(C2)C1C(=O)N1CCN(C/C=C/c2ccccc2)CC1", "note": "(stereo not drawn)", "outcome": "inactive"},
      {"compound": "COc1ccc(C)c(NC(=O)NCCc2cnc[nH]2)c1", "outcome": "inactive"},
      {"compound": "OCCC1CN(Cc2ccccc2-c2ccco2)CCN1Cc1ccccc1", "note": "(stereo not drawn)", "outcome": "inactive"},
      {"compound": "COc1ccc(CCN(C)C(=O)C2CCCN(C3CCN(Cc4ccccc4)CC3)C2)cc1OC", "note": "(stereo not drawn)", "outcome": "inactive"},
      {"compound": "CCOc1ccc(S(=O)(=O)Nc2cccc(C(=O)NCC(c3ccccc3)N(C)C)c2)cc1", "note": "(stereo not drawn)", "outcome": "inactive"},
      {"compound": "Cc1cc(C)cc(NC(=S)N2CCN(c3ncc(C(F)(F)F)cc3Cl)CC2)c1", "outcome": "inactive"},
      {"compound": "COc1ccc(C(CNC(=O)c2cccc(Br)c2)N2CCCC2)cc1", "note": "(stereo not drawn)", "outcome": "inactive"},
      {"compound": "CC(C)n1cnc2c(N(C)c3ccccc3)nc(N(CCN(C)C)Cc3ccccc3)nc21", "outcome": "inactive"},
      {"compound": "Cc1cccn2c(CNCCc3ccccn3)c(C(=O)N3CCOCC3)nc12", "outcome": "inactive"},
      {"compound": "Cc1ccc(C)c(-n2cc(CNCCCn3cccn3)c(-c3ccccc3)n2)c1", "outcome": "inactive"},
      {"compound": "Cc1csc2c(N3CCN(C(=O)Nc4ccc(OC(F)(F)F)cc4)CC3)ncnc12", "outcome": "inactive"},
      {"compound": "CN(CCc1ccccn1)C(=S)Nc1cccc(S(=O)(=O)N(C)C)c1", "outcome": "inactive"},
      {"compound": "Cc1ccc(NC(=S)NC2CC3CCC(C2)N3Cc2ccco2)c(C)c1", "note": "(stereo not drawn)", "outcome": "inactive"},
      {"compound": "COc1cc2c(cc1OC)C(C)N(C(=O)C(NC(=O)c1ccccc1)C(C)C)CC2", "note": "(stereo not drawn)", "outcome": "inactive"},
      {"compound": "O=C(NC1CC1)C1=C[C@H](c2csc3ccccc23)C[C@H](OCc2ccc(CO)cc2)O1", "outcome": "inactive"},
      {"compound": "Clc1ccc2nc(N3CCNCC3)nc(-c3ccccc3)c2c1", "outcome": "inactive"},
      {"compound": "COc1ccc(C(CNC(=O)/C=C/c2c(Cl)nc3ccccn23)N(C)C)cc1", "note": "(stereo not drawn)", "outcome": "inactive"},
      {"compound": "CC(=O)n1cc([C@H]2C=C(C(=O)NCc3ccccc3)O[C@@H](OCc3ccc(CO)cc3)C2)c2ccccc21", "outcome": "inactive"},
      {"compound": "CCCn1ncc(CN2CCC(n3nccc3NC(=O)CCc3ccccc3)CC2)c1C", "outcome": "inactive"},
      {"compound": "CC(=O)NC(CC(=O)NCC(c1ccco1)N(C)C)c1ccccc1", "note": "(stereo not drawn)", "outcome": "inactive"},
      {"compound": "COc1ccc(C(=O)NNC(=S)NC(=O)c2cccs2)cc1", "outcome": "inactive"},
      {"compound": "COCCn1nnnc1C(c1cc2ccc(OC)cc2[nH]c1=O)N1CCN(C2CCCCC2)CC1", "note": "(stereo not drawn)", "outcome": "inactive"},
      {"compound": "O=C(c1sc2ccccc2c1Cl)N(Cc1ccccc1)C1CCS(=O)(=O)C1", "note": "(stereo not drawn)", "outcome": "inactive"},
      {"compound": "O=c1c(Cc2ccc(F)cc2)c(O)ccn1CCc1cnc[nH]1", "outcome": "inactive"}
    ]},
    {"molecular_target": "Short transient receptor potential channel 4 (Mus musculus) (UniProt Q9QUQ5)", "assay": "calcium flux activators in TRPC4/5HT1a cells, counter-screen for TRPC4 activator project, cell-based, second counter screen, HEK293 TRPC4/5HT1a, Fluo-4 (AID 434977);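 for activation: plate controls were assay buffer for no effect and maximal serotonin response for full effect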", "conditions": "Fluo-4 calcium flux, at 10 µM; stronger effect = higher value", "values": [
      {"compound": "NC1=NC2(CCN(Cc3ccccc3)CC2)n2c(nc3ccccc32)N1", "outcome": "inactive"},
      {"compound": "COc1ccc(CN2CCC(N(CCc3ccccc3)Cc3ccccc3)CC2)c(OC)c1", "outcome": "inactive"},
      {"compound": "CCc1ccc(C(=O)c2cnc3ccc(OC)cc3c2N2CCN(CC)CC2)cc1", "outcome": "inactive"},
      {"compound": "S=C(NCCc1cnc[nH]1)NC1CCCC1", "activation": "79.6% (active)"},
      {"compound": "O=C(NCc1ccccc1)C1=C[C@H](c2ccccc2)C[C@H](OCc2ccc(CO)cc2)O1", "activation": "178% (active)"},
      {"compound": "Cc1ccc(OCC(=O)N(C)CCc2ccccn2)cc1", "activation": "45.5% (active)"},
      {"compound": "CC(C)(C)C(=O)/C=c1\\s/c(=C\\c2ccc(-c3ccc([N+](=O)[O-])cc3)o2)c(=O)n1CC(=O)NC(N)=O", "activation": "30% (active)"},
      {"compound": "NC(=O)C1CCCN(CCc2ccccc2)C1", "note": "(stereo not drawn)", "activation": "74.3% (active)"},
      {"compound": "Cc1cc2nc3s/c(=C/c4ccc(-c5ccccc5C(=O)O)o4)c(=O)n3c2cc1C", "activation": "112% (active)"},
      {"compound": "COc1ccc(CNCc2cn(-c3cccc(F)c3)nc2-c2ccc(C)o2)cc1", "outcome": "inactive"},
      {"compound": "CN(C)C(CNc1ccc(C(F)(F)F)cn1)c1ccccc1", "note": "(stereo not drawn)", "activation": "5.53% (active)"},
      {"compound": "CN(C)C(CNC(=O)c1cccc(S(=O)(=O)N(C)C)c1)c1ccccc1", "note": "(stereo not drawn)", "outcome": "inactive"},
      {"compound": "CCCc1c(O)nc(SCCN(CC)CC)[nH]c1=O", "activation": "51.5% (active)"},
      {"compound": "CCC(=O)N1CCc2cc(Br)cc(S(=O)(=O)NCCCN(CC)Cc3ccccc3)c21", "activation": "55.5% (active)"},
      {"compound": "Cc1ccc(Cn2c(SCCN3CCCCC3)nc3c2c(=O)n(C)c(=O)n3C)cc1", "activation": "8.42% (active)"},
      {"compound": "O=C(O)C1C2C=CC(C2)C1C(=O)N1CCN(C/C=C/c2ccccc2)CC1", "note": "(stereo not drawn)", "activation": "12.8% (active)"},
      {"compound": "COc1ccc(C)c(NC(=O)NCCc2cnc[nH]2)c1", "activation": "56.4% (active)"},
      {"compound": "OCCC1CN(Cc2ccccc2-c2ccco2)CCN1Cc1ccccc1", "note": "(stereo not drawn)", "activation": "17.2% (active)"},
      {"compound": "COc1ccc(CCN(C)C(=O)C2CCCN(C3CCN(Cc4ccccc4)CC3)C2)cc1OC", "note": "(stereo not drawn)", "activation": "28.9% (active)"},
      {"compound": "CCOc1ccc(S(=O)(=O)Nc2cccc(C(=O)NCC(c3ccccc3)N(C)C)c2)cc1", "note": "(stereo not drawn)", "outcome": "inactive"},
      {"compound": "Cc1cc(C)cc(NC(=S)N2CCN(c3ncc(C(F)(F)F)cc3Cl)CC2)c1", "activation": "49.6% (active)"},
      {"compound": "COc1ccc(C(CNC(=O)c2cccc(Br)c2)N2CCCC2)cc1", "note": "(stereo not drawn)", "outcome": "inactive"},
      {"compound": "CC(C)n1cnc2c(N(C)c3ccccc3)nc(N(CCN(C)C)Cc3ccccc3)nc21", "outcome": "inactive"},
      {"compound": "Cc1cccn2c(CNCCc3ccccn3)c(C(=O)N3CCOCC3)nc12", "activation": "57.2% (active)"},
      {"compound": "Cc1ccc(C)c(-n2cc(CNCCCn3cccn3)c(-c3ccccc3)n2)c1", "activation": "29.9% (active)"},
      {"compound": "Cc1csc2c(N3CCN(C(=O)Nc4ccc(OC(F)(F)F)cc4)CC3)ncnc12", "activation": "43.3% (active)"},
      {"compound": "CN(CCc1ccccn1)C(=S)Nc1cccc(S(=O)(=O)N(C)C)c1", "activation": "53.6% (active)"},
      {"compound": "Cc1ccc(NC(=S)NC2CC3CCC(C2)N3Cc2ccco2)c(C)c1", "note": "(stereo not drawn)", "activation": "25.9% (active)"},
      {"compound": "COc1cc2c(cc1OC)C(C)N(C(=O)C(NC(=O)c1ccccc1)C(C)C)CC2", "note": "(stereo not drawn)", "outcome": "inactive"},
      {"compound": "O=C(NC1CC1)C1=C[C@H](c2csc3ccccc23)C[C@H](OCc2ccc(CO)cc2)O1", "outcome": "inactive"},
      {"compound": "Clc1ccc2nc(N3CCNCC3)nc(-c3ccccc3)c2c1", "activation": "26.8% (active)"},
      {"compound": "COc1ccc(C(CNC(=O)/C=C/c2c(Cl)nc3ccccn23)N(C)C)cc1", "note": "(stereo not drawn)", "activation": "7.37% (active)"},
      {"compound": "CC(=O)n1cc([C@H]2C=C(C(=O)NCc3ccccc3)O[C@@H](OCc3ccc(CO)cc3)C2)c2ccccc21", "outcome": "inactive"},
      {"compound": "CCCn1ncc(CN2CCC(n3nccc3NC(=O)CCc3ccccc3)CC2)c1C", "outcome": "inactive"},
      {"compound": "CC(=O)NC(CC(=O)NCC(c1ccco1)N(C)C)c1ccccc1", "note": "(stereo not drawn)", "outcome": "inactive"},
      {"compound": "COc1ccc(C(=O)NNC(=S)NC(=O)c2cccs2)cc1", "activation": "42.7% (active)"},
      {"compound": "COCCn1nnnc1C(c1cc2ccc(OC)cc2[nH]c1=O)N1CCN(C2CCCCC2)CC1", "note": "(stereo not drawn)", "activation": "13.6% (active)"},
      {"compound": "O=C(c1sc2ccccc2c1Cl)N(Cc1ccccc1)C1CCS(=O)(=O)C1", "note": "(stereo not drawn)", "outcome": "inactive"},
      {"compound": "O=c1c(Cc2ccc(F)cc2)c(O)ccn1CCc1cnc[nH]1", "activation": "29% (active)"}
    ]}
  ]
}
